Experimental data as given in PubChem BioAssay AID2098 (Broad Institute, 2009).
Among all 300,000 compounds or so, about 2,300 (0.77%) were called active.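 How the source made its calls: active means more than half of replicate wells show activity change below -50%, luminescence cut by over half; inconclusive means some wells, but at most half, below -50%; inactive means no replicate well below -50%.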 Many of the other results were omitted from the sample, so actives are more common in it than they were.

Experiment: HSF1 inhibitors in luciferase reporter cells, primary screen, cell-based, NIH3T3, luminescence (AID 2098);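 further: luciferase reports HSF-1 transcriptional activity via heat shock element; 0% = median of DMSO wells and -100% = zero luminescence signal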
Details: NIH3T3-HGL HSE-luciferase, MG132-induced, luminescence 8 h; hits give low values; screened at 7.5 µM (by protocol)
For `CN(Cc1ccccc1F)C(=O)C(Cc1ccccc1)NC(=O)c1ccccc1` (stereo not drawn), the activity change, negative = inhibition was 1.87% (inactive). For `COC(=O)[C@@]12CCCN1[C@H](c1ccc(-c3ccc(F)cc3)c(OC)c1)[C@H]1C(=O)N(C)C(=O)[C@H]12`, the activity change, negative = inhibition was 20.6% (inactive). With `O=C(Nc1cccc2ncccc12)c1ccc(-c2ccc(Cl)cc2Cl)o1` the activity change, negative = inhibition was 8.41% (inactive). In the case of `COC(=O)C1=CN(c2ccc(F)c(F)c2)C=C(C(=O)OC)C1c1ccc([N+](=O)[O-])cc1`, the activity change, negative = inhibition is reported as -77.3% (active). In the case of `CCOC(=O)N1CCN(C(=S)Nc2ccc(C)cc2C)CC1`, the activity change, negative = inhibition is reported as -68.8% (active). With `CCOc1cc(C(=O)Nc2ncccn2)cc(OCC)c1OCC` the activity change, negative = inhibition was -4.41% (inactive). In the case of `Cc1ccc(S(=O)(=O)NC(C)C(=O)NCc2ccc(Cl)cc2)cc1` (stereo not drawn), the activity change, negative = inhibition is reported as -3.78% (inactive). With `COc1ccc(NC(=O)Cn2c(=O)n(Cc3ccco3)c(=O)c3ccccc32)cc1` the activity change, negative = inhibition was -89% (active). With `Cc1ccc(NC(=O)NCC(c2cccnc2)N2CCOCC2)cc1` (stereo not drawn) the activity change, negative = inhibition was -69.8% (active). In the case of `O=C(CSc1ncccn1)NC(=O)NCc1ccccc1`, the activity change, negative = inhibition is reported as 2.98% (inactive). With `COc1ccccc1NC(=O)[C@H](COCc1ccccc1)NC(=O)OC(C)(C)C` the activity change, negative = inhibition was -65.5% (active). For `O=C(NCc1cccs1)C1CCN(S(=O)(=O)c2ccc(Cl)cc2)CC1`, the activity change, negative = inhibition was 4.22% (inactive). For `COc1ccc(N(CC(=O)NC2CCCCCCC2)S(=O)(=O)c2c(C)nn(C)c2C)cc1`, the activity change, negative = inhibition was -60.7% (active). For `CN(C(=O)c1cc2c(=O)n3ccccc3nc2s1)C1CCCCC1`, the activity change, negative = inhibition was 23.2% (inactive). In the case of `CC(=O)O[C@H]1CC[C@@]2(C)[C@@H](CC[C@@H]3[C@@H]2CC[C@]2(C)[C@@H](C(C)(C)O)C[C@@H]32)C1`, the activity change, negative = inhibition is reported as -1.58% (inactive). With `CCCOc1ccc(Cl)cc1Nc1nc(NCCO)nc(N2CCCC2)n1` the activity change, negative = inhibition was 1.49% (inactive). In the case of `O=C(Nc1cccc(F)c1)c1cc(-c2ccco2)nc2ccccc12`, the activity change, negative = inhibition is reported as -58.6% (active). For `COc1ccc(Sc2nc(-c3ccccc3)ncc2OC)cc1`, the activity change, negative = inhibition was -4.54% (inactive). For `Cn1cccc1C(=O)NNC(=O)COc1ccc(Br)cc1`, the activity change, negative = inhibition was -3.17% (inactive). In the case of `CN1CCN(C(=O)C2C3C=CC(C3)C2C(=O)O)CC1` (stereo not drawn), the activity change, negative = inhibition is reported as -0.614% (inactive). In the case of `O=[N+]([O-])c1ccc(O)c(/C=N/Nc2ccccc2[N+](=O)[O-])c1`, the activity change, negative = inhibition is reported as 2.12% (inactive). With `COc1ccc(CCNC(=S)N2CCN(S(=O)(=O)c3ccc(F)cc3)CC2)cc1` the activity change, negative = inhibition was -3.63% (inactive). In the case of `Cc1cccc(N2CCN(C(c3ccc(N(C)C)cc3)c3nnnn3C(C)(C)C)CC2)c1C` (stereo not drawn), the activity change, negative = inhibition is reported as -2.19% (inactive). For `COc1ccc(C2=NN(c3nc4ccccc4s3)C(=O)C2)cc1`, the activity change, negative = inhibition was 1.26% (inactive). With `O=C(COC(=O)c1ccc(S(=O)(=O)Nc2ccccc2)cc1)NCC1CCCO1` (stereo not drawn) the activity change, negative = inhibition was -11.9% (inactive). In the case of `Cc1cc(C(=O)Cn2cnc3cc([N+](=O)[O-])ccc3c2=O)c(C)n1CC1CCCO1` (stereo not drawn), the activity change, negative = inhibition is reported as 3.88% (inactive). For `Cc1ccc(C2(C)NC(=O)N(CC(=O)Nc3ccccc3C(=O)N3CCCCC3)C2=O)cc1` (stereo not drawn), the activity change, negative = inhibition was 10.1% (inactive). In the case of `O=C1CCCCC1Sc1ccc(Cl)cc1[N+](=O)[O-]` (stereo not drawn), the activity change, negative = inhibition is reported as 3.95% (inactive). For `CC(=O)c1sc(N)nc1C`, the activity change, negative = inhibition was 1.87% (inactive). With `COc1cccc(NC(=O)CC2C(=O)NCCN2C(=S)Nc2ccc(F)cc2)c1` (stereo not drawn) the activity change, negative = inhibition was 3.49% (inactive). In the case of `CC(C)Cn1c(N2CCN(C(=O)/C=C/c3ccccc3)CC2)nc2ccccc21`, the activity change, negative = inhibition is reported as -65.4% (active). In the case of `COc1ccc2[nH]c(=O)c(CN(Cc3cccnc3)S(=O)(=O)c3ccccc3F)cc2c1`, the activity change, negative = inhibition is reported as -52.3% (active). With `O=C(N/N=C/c1ccc([N+](=O)[O-])o1)c1cccc(S(=O)(=O)N2CCOCC2)c1` the activity change, negative = inhibition was 6.48% (inactive). With `COc1ccc(/C=N/NC(=O)c2ccc3c(c2)OCCO3)c(OC)c1` the activity change, negative = inhibition was -61% (active). In the case of `Cc1ccc(NC(=O)CC(=O)Nc2ccc(C)cc2)cc1`, the activity change, negative = inhibition is reported as 11.5% (inactive). In the case of `CN(C(=O)COC(=O)c1ccc(Br)o1)c1c(N)n(Cc2ccccc2)c(=O)[nH]c1=O`, the activity change, negative = inhibition is reported as -3.83% (inactive). For `O=C1COc2ccc(S(=O)(=O)Nc3ccc(OC(F)(F)F)cc3)cc2N1`, the activity change, negative = inhibition was 2.92% (inactive). With `Cc1nc(-c2ccc(F)cc2)c(CC(=O)Nc2cccc(S(=O)(=O)N3CCOCC3)c2)s1` the activity change, negative = inhibition was 4.76% (inactive). In the case of `COC(=O)CCCC1=CC2=C(c3ccccc3)C(=O)C(C)(OC(=O)C3CCCC3)C(=O)C2=CN1c1ccc(OC)cc1` (stereo not drawn), the activity change, negative = inhibition is reported as -88.7% (active). For `COc1ccc(/C=N/NC(=O)Nc2ccc3nsnc3c2)c(OC)c1`, the activity change, negative = inhibition was 15.1% (inactive). With `Cc1nc2ccc(C(=O)N(C)CC3CCCN(CCc4ccc(Cl)cc4)C3)cc2[nH]1` (stereo not drawn) the activity change, negative = inhibition was -3.74% (inactive). With `Cc1sc(NC(=O)c2ccc3ncsc3c2)c(C(N)=O)c1C` the activity change, negative = inhibition was 18.5% (inactive). With `CC1CCN(CC(=O)Nc2nccs2)CC1` the activity change, negative = inhibition was -53.5% (active). With `CCOc1ccccc1NC(=O)c1cccnc1` the activity change, negative = inhibition was -2.44% (inactive). With `Cc1ccn2c(=O)c(NC(=O)c3cccc4ccccc34)c(C)nc2c1` the activity change, negative = inhibition was -1.23% (inactive). For `O=C(Nc1ccccc1)Nc1ccc(C(F)(F)F)cn1`, the activity change, negative = inhibition was -1.47% (inactive). In the case of `CC(C)CN(C(=O)c1ccc2c(c1)OCO2)C1CCS(=O)(=O)C1` (stereo not drawn), the activity change, negative = inhibition is reported as 1.63% (inactive). With `C=C(C)C(=O)O[C@H]1C/C(C)=C\C(=O)/C=C(\C)[C@H](O)[C@@H]2OC(=O)C(=C)[C@@H]21` the activity change, negative = inhibition was -73.5% (active). For `COc1cc(C2C(C(=O)c3cccs3)=C(O)C(=O)N2CCN2CCOCC2)ccc1OCCC(C)C` (stereo not drawn), the activity change, negative = inhibition was -1.71% (inactive). For `CCN1CCN(C(c2cccnc2)c2cc(Cl)c3cccnc3c2O)CC1` (stereo not drawn), the activity change, negative = inhibition was -81.5% (active). With `COc1cc(/C=N/n2c(C)n[nH]c2=S)ccc1OCc1ccccc1` the activity change, negative = inhibition was -2.45% (inactive). In the case of `COc1ccc(CNC(=O)C2CCCC2)cc1`, the activity change, negative = inhibition is reported as -0.797% (inactive). In the case of `COC(=O)c1c(-c2ccsc2)oc2ccc(-c3cc(OC)c(OC)c(OC)c3)cc12`, the activity change, negative = inhibition is reported as 0.511% (inactive). For `Cc1ccc(C)c(OCCC(=O)OCC(=O)NC(=O)NCc2ccccc2)c1`, the activity change, negative = inhibition was -6.76% (inactive). In the case of `COc1cc(C(=O)NN(CCC#N)C2=NS(=O)(=O)c3ccccc32)cc(OC)c1OC`, the activity change, negative = inhibition is reported as -1.4% (inactive). With `O=C(Nc1cccc(-c2cccc(Cl)c2)c1)C1CCN(C2CCC2)CC1` the activity change, negative = inhibition was -1.45% (inactive). In the case of `CC(C)c1ccc(NC(=O)C2CCCN(S(=O)(=O)c3cccnc3)C2)cc1` (stereo not drawn), the activity change, negative = inhibition is reported as -2.05% (inactive). With `O=C(COC(=O)Cc1ccccc1F)NNC(=O)c1ccc(Cl)cc1` the activity change, negative = inhibition was -1.7% (inactive). For `CCCCN1C(N)=NC[C@@H]1CC1CCCCC1`, the activity change, negative = inhibition was -7.88% (inactive). With `COc1ccccc1OCCCC(=O)Nc1ccc2c(c1)OCCO2` the activity change, negative = inhibition was 1.02% (inactive). With `COc1ccc(NC(=O)CN(C)C(=O)c2ccc(COc3ccccc3)o2)cc1` the activity change, negative = inhibition was 3.16% (inactive). In the case of `O=C(CN(c1cc(C(F)(F)F)ccc1Cl)S(=O)(=O)c1ccccc1)NCc1cccnc1`, the activity change, negative = inhibition is reported as 6.77% (inactive). In the case of `COc1cccc(/C=C/C(=O)OCC(=O)N2CCCc3ccccc32)c1`, the activity change, negative = inhibition is reported as 0.601% (inactive). With `O=C(c1ccccc1)c1ccc(OCC(O)CN2CCCC2)cc1` (stereo not drawn) the activity change, negative = inhibition was -61.3% (active). In the case of `Cc1ccc(CSCC(=O)N(C)CC(=O)Nc2cccc(F)c2)cc1`, the activity change, negative = inhibition is reported as -0.103% (inactive). For `O=C1CN(C(=O)COC(=O)c2cnc(Cl)c(Cl)c2)c2ccccc2N1`, the activity change, negative = inhibition was 6.76% (inactive). For `CCn1ccnc1CN(C)C(=O)c1cc(COc2ccc(Cl)cc2OC)on1`, the activity change, negative = inhibition was -51.9% (active). In the case of `C=CCOC(=O)C1=C[C@H](c2ccc(Br)cc2)C[C@H](OCCCCO)O1`, the activity change, negative = inhibition is reported as -3.77% (inactive). For `Cc1c(NC(=O)CN(C)CC(=O)Nc2ccc(F)c(F)c2F)c(=O)n(-c2ccccc2)n1C`, the activity change, negative = inhibition was 1.95% (inactive). In the case of `Cc1ccc(C(CNC(=O)Nc2ccccc2)N2CCN(C)CC2)cc1` (stereo not drawn), the activity change, negative = inhibition is reported as -9.11% (inactive). In the case of `CCOc1cc(/C=N/NC(=O)c2cccc(S(=O)(=O)N3CCOCC3)c2)ccc1OCC(=O)N(C)C`, the activity change, negative = inhibition is reported as -64.3% (active). In the case of `COc1ccc(C2=NOC(Cn3nc(C(=O)NCc4ccc5c(c4)OCO5)cc3-c3ccccc3)C2)cc1` (stereo not drawn), the activity change, negative = inhibition is reported as 2.18% (inactive). In the case of `O=c1oc2ccccc2cc1-c1cn(-c2ccccc2)c(=S)[nH]1`, the activity change, negative = inhibition is reported as -88.1% (active). With `COc1cccc(CNc2nc(C(F)(F)F)nc3ccccc23)c1` the activity change, negative = inhibition was 0.989% (inactive). For `COc1ccc(OCc2cccc(C(=O)N3CCCC3)c2)cc1`, the activity change, negative = inhibition was -11% (inactive). For `CCc1ccc(NC(=O)CC2C(=O)NCCN2C(=S)Nc2ccccc2)cc1` (stereo not drawn), the activity change, negative = inhibition was -1.21% (inactive). In the case of `O=C(COC(=O)c1ccccc1SCC(=O)N1CCCC1)Nc1ccccc1OC(F)F`, the activity change, negative = inhibition is reported as 7.03% (inactive). For `Cn1cccc1C(=O)OCC(=O)c1ccc(Br)s1`, the activity change, negative = inhibition was -97.9% (inactive). For `Cc1ccnc(NS(=O)(=O)c2ccc(NC(=O)c3oc4ccccc4c3C)cc2)n1`, the activity change, negative = inhibition was -1.33% (inactive). With `CC(C)N(C(=O)Cn1c(SCC(=O)N2CCN(c3ccccc3)CC2)nc2ccccc21)C(C)C` the activity change, negative = inhibition was -10.4% (inactive). For `Cc1ccc2nc(SCC(=O)N3CC(C)OC(C)C3)nc(=O)n2c1` (stereo not drawn), the activity change, negative = inhibition was 3.03% (inactive). In the case of `COCCN(C(=O)COC(=O)Cc1cccc(OC)c1)c1c(N)n(Cc2ccccc2)c(=O)[nH]c1=O`, the activity change, negative = inhibition is reported as -2.09% (inactive). For `O=C(CSc1nn(-c2ccc(F)cc2)c(=S)s1)NC1CCS(=O)(=O)C1` (stereo not drawn), the activity change, negative = inhibition was 2.24% (inactive). For `COc1ccc(C(=O)NC(=S)Nc2ccccc2N2CCN(S(C)(=O)=O)CC2)cc1OC`, the activity change, negative = inhibition was -1.5% (inactive). For `O=C(CCN1C(=O)C2CCCCC2C1=O)Nc1ccc(OC(F)F)cc1` (stereo not drawn), the activity change, negative = inhibition was 5.73% (inactive). With `CC1CC(C)(C)CC2(C1)NC(=O)N(CC(=O)Nc1nccs1)C2=O` (stereo not drawn) the activity change, negative = inhibition was 0.525% (inactive). In the case of `COc1ccc2c(c1)CCNC2Cc1ccc(OC)c(O)c1` (stereo not drawn), the activity change, negative = inhibition is reported as 0.52% (inactive). For `O=C(O)c1ccc2c(c1)C(=O)N(NC(=O)c1ccc(O)cc1)C2=O`, the activity change, negative = inhibition was 0.898% (inactive).
